Assay outcomes from PubChem.
TRHR PAM = TRH receptor (human) allosteric enhancement. P34981. TRHR cells, fluo-8 calcium fluorescence, EC20 TRH enhancement. enhancement, % at 2 µM. 360,000 tested, 0.66% active. AID 493056; in the data active = enhancement above about 30%; also: 0% is about no effect
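TRHR-expressing cells loaded with fluo-8 calcium dye were read kinetically (ex 480/em 530) during compound addition, then stimulated with an EC20 of TRH (10 nM final). Enhancement of the Gq-mediated intracellular calcium response was scored.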
D1 PAM = enhances dopamine response at the human D1 receptor | P21728 | HEK293 TREx D1 cells, calcium flux, dopamine EC20 potentiation | potentiation, % at 10 µM | 360,000 tested, 0.036% active | AID 504651; in the data active = potentiation above about 30%; also: 0% is about no effect
USP1 inh = blocks the human USP1/UAF1 deubiquitinase complex. O94782. recombinant USP1/UAF1, Ub-Rhodamine cleavage fluorescence. Potency, µM (highest dose often 57.1 µM), inactives show at the top dose activity change, negative = inhibition, usual class: inhibitors. 390,000 tested, 0.23% active. AID 743255; active = well fitted inhibition curve with a large enough effect; also: potency is read from the fitted curve at half-maximal effect; % is scaled to controls: 0 for no effect and ±100 for the full control effect; nearly all actives have a fitted effect of over 60% in size
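High-throughput fluorogenic screen: 1nM USP1/UAF1 complex, Ub-Rho substrate 150nM final, 50mM HEPES pH 7.8 with 0.5mM EDTA, 0.1 mg/ml BSA, 1mM TCEP and 0.01% Tween-20.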
TRHR agonist = agonists of human TRH receptor; P34981; TRHR cells, calcium flux fluo-8, FDSS agonist mode; activation, % at 2 µM; 360,000 tested, 0.18% active; AID 493084; also: 0% is about no effect
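Fluo-8-loaded TRHR cells; 10 s baseline, compound added, kinetic Ca2+ fluorescence read 1/s, agonist mode.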
D1 agonist = human D1 receptor agonism; HEK293 T-REx D1 cells, calcium flux, agonist mode; activation, % at 2 µM; 360,000 tested, 1% active; also: 0% is about no effect
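Agonism was scored from calcium flux recorded over 180 s (1 read/s) after pintool compound addition, following a 10-cycle baseline. Cells were inducible force-coupled HEK293 TREx D1, plated overnight at 30 C and loaded with no-wash calcium dye.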
D1 antag = human D1 dopamine receptor antagonism; HEK293 TREx D1 cells, calcium flux, dopamine EC80; active compounds read low; P21728; activity change, negative = inhibition, % at 10 µM; 360,000 tested, 3.2% active; in the data active = activity change below about -30%; also: % is scaled to controls: 0 for no effect and ±100 for the full control effect
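Tetracycline-induced HEK293 T-REx cells with force-coupled D1 receptor were loaded with a no-wash calcium dye. Compound was added after a 10 s baseline and read kinetically for 180 s; EC80 dopamine was then added and calcium flux followed another 180 s.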
The depositor's hits bear a star. Rows were chosen to be rich in hits. Some 4.4% of all compounds tested hit in one or more screens of this group. Rule as the data show it, unless noted: active = activation above about 30%; inactive = the rest.

Screening CN(Cc1ccccc1F)c1ccc(S(=O)(=O)N2CCCC2)cn1 returned TRHR PAM -1, D1 PAM -8, USP1 inh -21%, TRHR agonist -1, D1 agonist 13 and D1 antag -32*.
For CCOc1ccccc1CNC(=O)c1ccc(Sc2ccc(Cl)cc2)c(NC(C)=O)c1 the results were TRHR PAM 1, D1 PAM -3, USP1 inh -8%, TRHR agonist 0, D1 agonist 3 and D1 antag -39*.
Screening Cn1c(=O)n(C)c2cc([N+](=O)[O-])c(N3CCN(C(=O)c4cccc(Cl)c4)CC3)cc21 returned TRHR PAM 38*, D1 PAM -4, USP1 inh -21%, TRHR agonist 0, D1 agonist 4 and D1 antag -14.
CC(C)c1cc2c(s1)c1cnn(Cc3ccccc3F)c(=O)c1n2C was read as TRHR PAM -2, D1 PAM -3, TRHR agonist 0, D1 agonist 13 and D1 antag 5.
For CCOC(=O)c1c(C)[nH]c(C)c1S(=O)(=O)N1CCCC(C(=O)Nc2ccc(F)cc2F)C1 (configuration not stated) the results were TRHR PAM 2, D1 PAM 4, USP1 inh -29%, TRHR agonist 0, D1 agonist 3 and D1 antag -6.
`O=C1C=C(N2CCOCC2)c2ccccc2C1=O` gave TRHR PAM 2, D1 PAM 1, USP1 inh 3.2µM*, TRHR agonist 0, D1 agonist 0 and D1 antag 2.
Screening COC(=O)c1cccc(NC(=S)Nc2cc(Cl)ccc2OC)c1 returned TRHR PAM -11, D1 PAM -6, USP1 inh 1%, TRHR agonist 0, D1 agonist 0 and D1 antag -8.
`CC(=O)c1cccc(NC(=O)Nc2nnc(N3CCCC3)s2)c1` gave TRHR PAM -2, D1 PAM -1, USP1 inh 0%, TRHR agonist 0, D1 agonist -1 and D1 antag 0.
Clc1ccc(C2=NNC(=NCc3ccccc3)SC2)cc1 was read as TRHR PAM 2, D1 PAM -10, USP1 inh -10%, TRHR agonist -1, D1 agonist 3 and D1 antag -22.
For O=C(CN1C(=O)c2ccccc2S1(=O)=O)N1CCOCC1 the results were TRHR PAM 7, D1 PAM 1, USP1 inh -8%, TRHR agonist 0, D1 agonist 2 and D1 antag -34*.
Screening O=C(Nc1cc(C(F)(F)F)ccc1Cl)c1cnn(-c2ccccc2)c1-n1cccc1 returned TRHR PAM -2, D1 PAM 1, USP1 inh -6%, TRHR agonist 2, D1 agonist 9 and D1 antag 3.
`COC(=O)C1CCN(C(=O)COC(=O)Cc2c[nH]c3ccccc23)CC1` gave TRHR PAM 37*, D1 PAM -6, USP1 inh 3%, TRHR agonist 1, D1 agonist 3 and D1 antag 3.
For COc1ccc(Cn2ccnc2SCC(=O)Nc2cccc(NC(C)=O)c2)cc1 the results were TRHR PAM -4, D1 PAM -2, USP1 inh -2%, TRHR agonist 0, D1 agonist 4 and D1 antag -12.
For CC(=O)c1cccc(NC(=O)CC2SC(N3CCCCC3)=NC2=O)c1 (configuration not stated) the results were TRHR PAM -2, D1 PAM -5, USP1 inh -11%, TRHR agonist 0, D1 agonist 1 and D1 antag -1.
Screening N#C/C(=C\c1ccc(OCCN2CCOCC2)cc1)C(=O)Nc1ccccc1 returned TRHR PAM -1, D1 PAM -7, USP1 inh -14%, TRHR agonist 1, D1 agonist 7 and D1 antag -30*.
COc1cccc(CNC(=O)C(=O)NCC(c2ccc3c(c2)OCO3)N2CCOCC2)c1 (configuration not stated) was read as TRHR PAM -2, D1 PAM -4, USP1 inh -16%, TRHR agonist -1, D1 agonist 0 and D1 antag 12.
CCOc1ccc(C2=C/C(=C/c3cccnc3)C(=O)O2)cc1 was read as TRHR PAM -1, D1 PAM -2, USP1 inh -13%, TRHR agonist 17, D1 agonist 65* and D1 antag -14.
`O=C(CCl)N1c2ccccc2Oc2ccc3ccccc3c21` gave USP1 inh 22µM*.
Screening CCOc1ccc(NC(=O)c2ccc(NC(=O)c3ccc(CN4CCOCC4)cc3)cc2)cc1 returned TRHR PAM 0, D1 PAM -4, USP1 inh 2%, TRHR agonist 0, D1 agonist 3 and D1 antag -34*.
For CC(C)(C)NC(=S)Nc1cccc(C(F)(F)F)c1 the results were TRHR PAM 8, D1 PAM -9, USP1 inh 2%, TRHR agonist -1, D1 agonist 31* and D1 antag -1.
CC(=O)N1CCCc2cc(S(=O)(=O)N3CCCC(C(=O)Nc4cc(C)ccc4C)C3)ccc21 (configuration not stated) was read as TRHR PAM -2, D1 PAM -3, USP1 inh -18%, TRHR agonist -1, D1 agonist 1 and D1 antag -1.
Nc1ccc(SCC(=O)Nc2cccc([N+](=O)[O-])c2)cc1 was read as TRHR PAM -1, D1 PAM -8, USP1 inh 0%, TRHR agonist 0, D1 agonist 5 and D1 antag -49*.
Screening CCOC(=O)c1c(-c2ccccc2)csc1NC(=O)/C(C#N)=C/c1ccc(O)c(OC)c1 returned TRHR PAM 4, D1 PAM 4, USP1 inh -20%, TRHR agonist 27, D1 agonist 89* and D1 antag -11.
Screening O=C1COc2ccc(C(=O)COC(=O)Cc3c(F)cccc3Cl)cc2N1 returned TRHR PAM -2, D1 PAM 1, USP1 inh -2%, TRHR agonist 0, D1 agonist 12 and D1 antag -31*.
For COc1ccc(NC(=S)NC2CC3CCCC(C2)N3C2CC2)cc1 (configuration not stated) the results were TRHR PAM 4, D1 PAM -8, USP1 inh -11%, TRHR agonist 0, D1 agonist 3 and D1 antag -38*.
Screening O=C(CSc1nnc(Cc2ccccc2)n1-c1ccccc1)NNC(=O)Cc1ccccc1 returned TRHR PAM 31*, D1 PAM 3, USP1 inh -7%, TRHR agonist 0, D1 agonist 3 and D1 antag 3.
